Structures are written as SMILES. The whole screen tested about 1,300 compounds, of which about 240 (18%) were called active. Not shown: some 8% with an inconclusive outcome. How the calls were made is not given here. Not all results are given here. Measured potencies and affinities stand elsewhere.

This test can be described thus: HepG2 cell cytotoxicity, dose response, cytotoxicity control, cherry-picked samples (AID 1159577). Particulars: HepG2 cytotoxicity counterscreen, plate reader; series mostly up to 19.5 µM. Background: A counterscreen serves to expose hits that act by an unwanted route or on another target.
For `COc1ccc2c3c([nH]c2c1)[C@@H](CO)N(C(=O)C1CCCCC1)CC31CCN(Cc2nccs2)CC1`, the result was inactive.
In the case of `COc1ccc2c3c([nH]c2c1)[C@H](CO)N(C(=O)C1CCCCC1)CC31CCN(Cc2nccs2)CC1` it was “inactive”; in that of `COc1ccc2c3c(n(C)c2c1)[C@H](CO)N(C(=O)C1CC1)CC31CN(C(=O)C2CCOCC2)C1`, “inactive”.
Then `COc1ccc2c3c(n(C)c2c1)[C@@H](CO)N(C(=O)C1CC1)CC31CCN(C(=O)Nc2cccc(F)c2)CC1`, with “inactive”; and `O=C(C[C@@H]1C[C@H]2c3cc(NS(=O)(=O)c4ccc(F)cc4)ccc3O[C@H]2[C@H](CO)O1)N1CCc2ccccc2C1`, with “inactive”; and `COc1cccc(CN2[C@@H](CO)[C@H](c3ccccc3)C23CN(C(=O)C2CCOCC2)C3)c1`, with “inactive”.
For `CN(C)c1ccc2c(c1)[C@H]1C[C@H](CC(=O)NCc3ccc(Oc4ccccc4)cc3)O[C@H](CO)[C@H]1O2`, the outcome was inactive.
Then `CCCC(=O)N1CCC2(CC1)CN(S(=O)(=O)c1ccc(C)cc1)[C@@H](CO)c1[nH]c3cc(OC)ccc3c12`, with “inactive”.
With `C[C@H]1CN([C@@H](C)CO)C(=O)c2c(c3ccccc3n2C)-c2ccccc2CO[C@@H]1CN(C)C(=O)Nc1ccc(-c2ccccc2)cc1`, the call was inactive.
Turning to `O=C(Nc1ccc(C(F)(F)F)cc1)N1[C@@H]2CNC[C@H]1C2c1ccc(/C=C/c2ccccc2)cc1` (some centres not stated), the result was inactive.
As to `O=S(=O)(Cc1ccccc1)N1[C@H](CO)[C@@H](c2ccccc2)C12CN(CCC(F)(F)F)C2`, the compound was classed as inactive.
In the case of `CC(C)(C)[S@@](=O)N1Cc2cc(C(=O)NCCN3CCCCC3)nc(-c3cccc(-c4cccc(C#N)c4)c3)c2[C@H]1CCO` it was “inactive”.
Then `COc1ccc(C#Cc2ccc3c(c2)[C@H]2[C@H](CCN2C(=O)C2CCC2)[C@@H](CO)N3)cc1`, with “inactive”; and `CN(C)CC(=O)N1[C@H](CO)[C@H](c2ccc(C#CC3CCCCC3)cc2)[C@@H]1C#N`, with “inactive”.
In the case of `C[C@@H]1CN([C@H](C)CO)C(=O)c2cccc(NS(=O)(=O)c3ccccc3)c2O[C@H]1CN(C)Cc1ccc(-c2ccccc2)cc1`, the result was inactive.
In the case of `N#Cc1ccc(-c2ccc([C@@H]3[C@@H]4CN(C(=O)Nc5ccc6c(c5)OCO6)C[C@H]3N4)cc2)cc1` it was “inactive”; in that of `O=C(c1ccc(F)cc1)N1CC(=O)N2[C@H](CO)[C@@H](c3ccc(/C=C/c4ccccc4)cc3)[C@@H]2C1`, “inactive”; in that of `C/C=C/c1ccc([C@@H]2[C@H](CO)N(CC3CC3)C23CN(C(=O)c2ccc4c(c2)OCO4)C3)cc1`, “inactive”.
In the case of `O=C(C[C@H]1CC[C@@H]2[C@H](COC[C@@H](O)CN2C(=O)Nc2ccc3c(c2)OCO3)O1)N1CCN(c2ccccc2)CC1` it was “inactive”.
Then `CN(C)C(=O)c1cccc(-c2ccc3c(c2)[C@H]2[C@H](CCN2C(=O)C2CC2)[C@@H](CO)N3)c1`, with “inactive”; and `C/C=C/c1ccc([C@@H]2[C@H](CO)N(CC3CCCC3)C23CN(C(=O)CC2CC2)C3)cc1`, with “inactive”; and `CCC(=O)N1CCC2(CC1)CN(S(=O)(=O)c1ccccc1)[C@@H](CO)c1[nH]c3cc(OC)ccc3c12`, with “inactive”.
As for `N#C[C@@H]1[C@H](c2ccccc2-c2cccc(F)c2)[C@H](CO)N1C(=O)C1CCCC1`, the compound was classed as inactive.
Then `C[C@H](CO)N1C[C@H](C)[C@H](CN(C)S(=O)(=O)c2cccs2)OCc2ccccc2-c2c(n(C)c3ccccc23)C1=O`, with “inactive”; and `COc1cccc(C#Cc2cnc3c(c2)C(=O)N([C@@H](C)CO)C[C@H](C)[C@@H](CN(C)C(=O)C2CCCCC2)O3)c1`, with “inactive”.
In the case of `COc1cccc(C#Cc2cnc3c(c2)C(=O)N([C@H](C)CO)C[C@H](C)[C@@H](CN(C)C(=O)C2CCCCC2)O3)c1`, the compound was classed as inactive.
Regarding `C[C@@H]1CN([C@@H](C)CO)C(=O)c2cc(C#Cc3ccccc3)cnc2O[C@H]1CN(C)C(=O)CCN1CCCCC1`, the call was inactive.
In the case of `C[C@@H]1CN([C@H](C)CO)C(=O)c2cc(C#Cc3cccc(F)c3)cnc2O[C@@H]1CN(C)C(=O)C1CCCCC1` it was “inactive”; in that of `C[C@@H]1CN([C@H](C)CO)C(=O)c2cc(C#CCc3ccccc3)cnc2O[C@H]1CN(C)C(=O)C1CCC1`, “inactive”.
In the case of `C[C@@H]1CN([C@@H](C)CO)C(=O)c2cc(C#Cc3ccccc3)cnc2O[C@H]1CN(C)C(=O)CN(C)C` it was “inactive”; in that of `C[C@H](CO)N1C[C@H](C)[C@H](CN(C)C(=O)C2CCCCC2)Oc2ncc(C#Cc3cccc(F)c3)cc2C1=O`, “inactive”.
For the compound `C[C@H]1CN([C@@H](C)CO)C(=O)c2cc(C#Cc3cccc(F)c3)cnc2O[C@@H]1CN(C)C(=O)C1CCCCC1`, the compound was called inactive.
In the case of `COCC(=O)Nc1ccc2c(c1)OC[C@H](C)N(Cc1ccncc1)C[C@H](C)[C@@H](OC)CN(C)C2=O` it was “inactive”.
Then `C[C@H](CO)N1C[C@H](C)[C@H](CN(C)C(=O)C2CC2)Oc2cc(C#Cc3ccccc3)ccc2S1(=O)=O`, with “inactive”; and `C[C@@H]1CN([C@@H](C)CO)C(=O)c2c(c3ccccc3n2C)-c2ccccc2CO[C@H]1CN(C)Cc1cccc(C(=O)Nc2ccccc2N)c1`, with “inactive”; and `CO[C@H]1CN(C)C(=O)c2ccc(NS(=O)(=O)CC(F)(F)F)cc2OC[C@@H](C)N(Cc2nccs2)C[C@H]1C`, with “inactive”.
In the case of `COc1ccccc1-c1cccc(-c2nc(C(=O)Nc3nccs3)cc3c2[C@H](CCO)N(C(C)=O)C3)c1` it was “inactive”; in that of `C[C@@H]1CN([C@@H](C)CO)C(=O)c2ccccc2-c2ccccc2CO[C@H]1CN(C)C(=O)Nc1cccc(Cl)c1Cl`, “inactive”.
With `COc1ccc(CN2C[C@@H](C)[C@H](OC)CN(C)C(=O)c3cc(NC(=O)c4nc5ccccc5s4)ccc3OC[C@H]2C)cc1`, the compound was classed as inactive.
Regarding `CCCN(C)C[C@H]1Oc2ncc(C#Cc3ccccc3OC)cc2C(=O)N([C@H](C)CO)C[C@H]1C`, the call was inactive.
`CCCN(C)C[C@H]1Oc2ncc(C#Cc3ccc(F)cc3)cc2C(=O)N([C@@H](C)CO)C[C@H]1C`: the compound was classed as inactive.
Take `COc1cccc(NC(=O)N2[C@@H](CO)[C@@H](c3ccccc3)[C@@H]2CNC(C)C)c1`: the outcome was inactive.
In the case of `C[C@@H]1CN([C@@H](C)CO)C(=O)c2cccc(NC(=O)Nc3ccccc3)c2O[C@@H]1CN(C)C(=O)Nc1ccccc1` it was “inactive”.
For the compound `COc1ccc2c3c([nH]c2c1)[C@H](CO)N(C(=O)Nc1ccc(F)cc1)CC31CCN(S(=O)(=O)c2cccc(F)c2)CC1`, the result was inactive.
On to `COc1ccc2c3c([nH]c2c1)[C@H](CO)N(C(=O)Nc1ccc(F)cc1)CC31CCN(Cc2cc(-c3ccccc3)on2)CC1`, for which the compound was classed as inactive.
Consider `COc1ccc2c3c([nH]c2c1)[C@@H](CO)N(C(=O)Nc1cccc(F)c1)CC31CN(CC2CCOCC2)C1`, for which the call was inactive.
As for `COc1ccc2c3c([nH]c2c1)[C@H](CO)N(C(=O)Nc1ccc(F)cc1)CC31CCN(C(=O)c2ccccn2)CC1`, the call was inactive.

For the origin of these results see PubChem BioAssay AID1159577 (Broad Institute, 2015).
